Experimental findings from PubChem BioAssay (Tox21) are described below.

Each structure is given as a SMILES string. Where “and” joins values, the source holds several entries; their conditions need not be identical. Identical values can stand only once. Inconclusive results are not listed. Calls of active or inactive are those of the source. Unless noted, calls follow the shape of the dose curve; as a rule, active = well fitted curve in the direction sought with a large enough effect in the repeat runs; inconclusive = weak or mixed curves; inactive = no such curve, though single readings can be large; an effect the other way counts as inactive or inconclusive.

Assay [1] in a line: qHTS assay to identify aromatase inhibitors - cell viability counter screen (AID 743084).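 Also: cells stimulated with testosterone during compound exposure; nearly all actives have a fitted effect of over 55% in size.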 Also: potency is read from the fitted curve at half-maximal effect. For orientation: Quantitative high-throughput screening tests each substance at several concentrations.
Assay [2] has as its target Aryl hydrocarbon receptor (Homo sapiens) (UniProt P35869). Description: qHTS assay to identify small molecule that activate the aryl hydrocarbon receptor (AhR) signaling pathway (AID 743085). Also: nearly all actives have a fitted effect of over 15% in size. Also: potency is read from the fitted curve at half-maximal effect.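 As to activation: HG2L7.5c1 human HepG2 liver cells with stably integrated DRE-driven firefly reporter; series mostly up to about 70 µM.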 Put shortly: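 Luminescence read-out: ONE-Glo reagent, 30 min at room temperature, in HG2L7.5c1 HepG2 reporter cells treated 24 h at 37C. Viability was measured beforehand by CellTiter-Fluor fluorescence after 30 min at 37C.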

Assay [3] in a line: qHTS assay to identify small molecule that activate the aryl hydrocarbon receptor (AhR) signaling pathway - cell viability counter screen (AID 743086). Also: nearly all actives have a fitted effect of over 45% in size. Also: potency is read from the fitted curve at half-maximal effect. Summed up:
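HepG2-AhR-luc (HG2L7.5c1) cells, 4000/well, treated 24 h at 37 C with compound; viability measured as CellTiter-Fluor fluorescence after 30 min in the same wells as the luciferase read.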

Assay [4] deals with Peroxisome proliferator-activated receptor gamma (Homo sapiens) (UniProt P37231). Nature of the assay: qHTS assay to identify small molecule antagonists of the peroxisome proliferator-activated receptor gamma (PPARg) signaling pathway (AID 743191; calls by dose curve; also: nearly all actives have a fitted effect of over 30% in size; also: potency is read from the fitted curve at half-maximal effect). Put shortly: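 GeneBLAzer PPARg UAS-bla HEK293H cells, 5 h post-plating, exposed to compounds 17 h at 37C. LiveBLAzer B/G FRET substrate added for 1 h at room temperature; beta-lactamase reporter read by fluorescence intensity.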

A short description of assay [5]: qHTS assay to identify small molecule antagonists of the peroxisome proliferator-activated receptor gamma (PPARg) signaling pathway - cell viability counter screen (AID 743194). Also: nearly all actives have a fitted effect of over 55% in size. Also: potency is read from the fitted curve at half-maximal effect. Particulars: Potency: co-treated with 50 nM rosiglitazone. Summed up: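 Cytotoxicity counter screen in PPARg-bla HEK293H cells, same wells as reporter assay. Compounds plus 50 nM rosiglitazone (final) for 17 h at 37 C, then viability read by CellTiter-Glo luminescence.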

Assay [6] can be described thus: qHTS assay for small molecule activators of the heat shock response signaling pathway - cell viability counter screen (AID 743209). Also: nearly all actives have a fitted effect of over 50% in size. Summed up:
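Cytotoxicity counter screen run in the same wells as the heat-shock bla reporter assay: HeLa HSE-bla cells, 5 h compound exposure at 37 C, viability read by CellTiter-Glo luminescence.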

A short description of assay [7]: qHTS assay for small molecule activators of the heat shock response signaling pathway (AID 743210; active = well fitted activation curve with a large enough effect in the signal ratio in the repeat runs, with a control signal flat, not every such curve was filed as active; the % refers to the signal ratio; also: series mostly up to about 63 µM). Put shortly: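 Beta-lactamase reporter read-out: FRET substrate fluorescence after 2.5 h at RT, following 5 h compound treatment at 37 C of HeLa cells carrying HSE-driven bla reporter; quantitative HTS format.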
Assay [8] in a line: qHTS assay to identify small molecule agonists of the peroxisome proliferator-activated receptor delta (PPARd) signaling pathway - cell viability counter screen (AID 743211). Also: nearly all actives have a fitted effect of over 55% in size. Also: potency is read from the fitted curve at half-maximal effect. Summed up: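 Read-out: CellTiter-Glo luminescence, 30 min RT, measured in the same wells as the beta-lactamase reporter. Cells: GeneBLAzer PPAR delta UAS-bla HEK293H, 3000 cells/well, compound exposure 17 h at 37C.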

In assay [9] the target is Peroxisome proliferator-activated receptor delta (Homo sapiens) (UniProt Q03181). Nature of the assay: qHTS assay to identify small molecule agonists of the peroxisome proliferator-activated receptor delta (PPARd) signaling pathway (AID 743212; calls by dose curve). Summed up:
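Read-out: beta-lactamase FRET fluorescence after 2 h room-temperature incubation with LiveBLAzer B/G substrate. Cells were HEK293H carrying a UAS-bla reporter for PPARd, treated at 37 C with DMSO-dissolved compounds.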

Assay [10] can be described thus: qHTS assay to identify small molecule antagonists of the farnesoid-X-receptor (FXR) signaling pathway - cell viability counter screen (AID 743221; active = well fitted cell-killing curve with a large enough effect in the repeat runs, not every such curve was filed as active; also: nearly all actives have a fitted effect of over 50% in size). Summed up:
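HEK 293T FXR-bla cells, 5 h pre-incubation; compound + CDCA 50 uM final, 16 h, 37 C; beta-lactamase FRET read first, then CellTiter-Glo luminescence, 30 min RT.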

The target of assay [11] is Vitamin D3 receptor (Homo sapiens) (UniProt P11473). Description: qHTS assay to identify small molecule agonists of the vitamin D receptor (VDR) signaling pathway (AID 743222; calls by dose curve). Summed up: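 Agonist mode, beta-lactamase reporter: fluorescence from LiveBLAzer B/G FRET substrate (2 h, room temperature) read after 16 h compound treatment at 37 C of VDR-bla cells, which were pre-incubated 4 h after seeding.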

Assay [12] in a line: qHTS assay to identify small molecule antagonists of the peroxisome proliferator-activated receptor delta (PPARd) signaling pathway - cell viability counter screen (AID 743213). Also: nearly all actives have a fitted effect of over 50% in size. Also: potency is read from the fitted curve at half-maximal effect. Summed up:
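PPARd-bla HEK293H cells (3000/well) got compound plus 300 nM L165041 agonist for 17 h at 37 C. Viability in the same wells came from CellTiter-Glo luminescence after 30 min at room temperature.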

A short description of assay [13]: qHTS assay to identify small molecule agonists of the farnesoid-X-receptor (FXR) signaling pathway - cell viability counter screen (AID 743218). Also: nearly all actives have a fitted effect of over 45% in size. Put shortly: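 Viability counter screen in the same wells: CellTiter-Glo luminescence, 30 min room-temperature incubation, measured after the beta-lactamase read. Cells were GeneBLAzer FXR-UAS-bla HEK 293T, compound-treated 16 h at 37C.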

Assay [14] is described as follows: qHTS assay for small molecule agonists of the antioxidant response element (ARE) signaling pathway (AID 743202; active = well fitted activation curve with a large enough effect in the signal ratio in the repeat runs, not every such curve was filed as active; the % refers to the signal ratio). Summed up: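 HepG2 ARE-bla reporter line, 2,000 cells/well; 5 h preincubation 37 C/5% CO2; compound (DMSO) 16 h 37 C; B/G FRET substrate 2 h RT; fluorescence intensity.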
Assay [15] can be described thus: qHTS assay for small molecule agonists of the antioxidant response element (ARE) signaling pathway - cell viability counter screen (AID 743203; calls by dose curve; also: nearly all actives have a fitted effect of over 55% in size; also: potency is read from the fitted curve at half-maximal effect). Summed up:
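Viability counter screen: CellTiter-Glo luminescence, read after 30 min at room temperature, in ARE-bla HepG2 wells. Compound exposure lasted 16 h at 37C/5% CO2, following a 5 h pre-incubation of the cells after plating.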

Assay [16] addresses Bile acid receptor (Homo sapiens) (UniProt Q96RI1). Description: qHTS assay to identify small molecule antagonists of the farnesoid-X-receptor (FXR) signaling pathway (AID 743217; active = well fitted inhibition curve with a large enough effect in the signal ratio in the repeat runs, not every such curve was filed as active; the % refers to the signal ratio). Put shortly: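 Antagonist mode: chenodeoxycholic acid at 50 uM final stimulates a UAS-driven beta-lactamase reporter in HEK 293T FXR-bla cells during 16 h, 37C compound exposure. Read-out is FRET substrate fluorescence after 2 h at room temperature.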

The target is the same in assay [17]. Nature of the assay: qHTS assay to identify small molecule agonists of the farnesoid-X-receptor (FXR) signaling pathway (AID 743220; active = well fitted activation curve with a large enough effect in the signal ratio in the repeat runs, not every such curve was filed as active; the % refers to the signal ratio). Summed up: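 FXR-UAS-bla HEK 293T cells carrying a UAS-driven beta-lactamase reporter were plated for 5 h at 37C/5% CO2, then exposed to DMSO-dissolved Tox21 10K compounds for 16 h at 37C. A LiveBLAzer B/G FRET substrate was loaded for 2 h at room temperature before fluorescence reading.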

Assay [18] addresses Vitamin D3 receptor (Homo sapiens) (UniProt P11473). Nature of the assay: qHTS assay to identify small molecule antagonists of the vitamin D receptor (VDR) signaling pathway (AID 743223; active = well fitted inhibition curve with a large enough effect in the signal ratio in the repeat runs, not every such curve was filed as active; the % refers to the signal ratio). Summed up:
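Beta-lactamase reporter read-out: FRET substrate fluorescence after 2 h at room temperature, following 16 h exposure of VDR-bla cells to test compound plus 3 nM (final) 1alpha,25-dihydroxyvitamin D3 agonist at 37C.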

Assay [19] deals with Peroxisome proliferator-activated receptor delta (Homo sapiens) (UniProt Q03181). Description: qHTS assay to identify small molecule antagonists of the peroxisome proliferator-activated receptor delta (PPARd) signaling pathway (AID 743215; active = well fitted inhibition curve with a large enough effect in the signal ratio in the repeat runs, not every such curve was filed as active; the % refers to the signal ratio;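 also: cells stimulated with agonist L165041 at 300 nM final during compound exposure; series mostly up to about 62 µM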). Summed up:
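Agonist L165041 (300 nM final) added with compound to PPARd-bla HEK293H UAS-bla reporter cells; 17 h incubation at 37 C. Read-out: LiveBLAzer FRET substrate, 2 h at room temperature, fluorescence intensity.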

Vitamin D3 receptor (Homo sapiens), sequence (P11473 whole entry, looked up): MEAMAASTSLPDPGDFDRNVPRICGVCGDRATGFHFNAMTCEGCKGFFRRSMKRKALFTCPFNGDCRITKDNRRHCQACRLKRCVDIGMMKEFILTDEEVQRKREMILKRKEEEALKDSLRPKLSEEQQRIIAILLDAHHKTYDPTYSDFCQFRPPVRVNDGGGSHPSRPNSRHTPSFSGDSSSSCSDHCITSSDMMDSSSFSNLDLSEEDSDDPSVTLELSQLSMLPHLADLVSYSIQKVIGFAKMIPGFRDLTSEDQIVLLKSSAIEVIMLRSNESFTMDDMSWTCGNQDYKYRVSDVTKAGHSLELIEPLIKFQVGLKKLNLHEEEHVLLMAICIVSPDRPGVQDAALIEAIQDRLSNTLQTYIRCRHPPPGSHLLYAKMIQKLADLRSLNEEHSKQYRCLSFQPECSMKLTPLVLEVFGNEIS
Aryl hydrocarbon receptor (Homo sapiens), sequence (P35869 whole entry, looked up): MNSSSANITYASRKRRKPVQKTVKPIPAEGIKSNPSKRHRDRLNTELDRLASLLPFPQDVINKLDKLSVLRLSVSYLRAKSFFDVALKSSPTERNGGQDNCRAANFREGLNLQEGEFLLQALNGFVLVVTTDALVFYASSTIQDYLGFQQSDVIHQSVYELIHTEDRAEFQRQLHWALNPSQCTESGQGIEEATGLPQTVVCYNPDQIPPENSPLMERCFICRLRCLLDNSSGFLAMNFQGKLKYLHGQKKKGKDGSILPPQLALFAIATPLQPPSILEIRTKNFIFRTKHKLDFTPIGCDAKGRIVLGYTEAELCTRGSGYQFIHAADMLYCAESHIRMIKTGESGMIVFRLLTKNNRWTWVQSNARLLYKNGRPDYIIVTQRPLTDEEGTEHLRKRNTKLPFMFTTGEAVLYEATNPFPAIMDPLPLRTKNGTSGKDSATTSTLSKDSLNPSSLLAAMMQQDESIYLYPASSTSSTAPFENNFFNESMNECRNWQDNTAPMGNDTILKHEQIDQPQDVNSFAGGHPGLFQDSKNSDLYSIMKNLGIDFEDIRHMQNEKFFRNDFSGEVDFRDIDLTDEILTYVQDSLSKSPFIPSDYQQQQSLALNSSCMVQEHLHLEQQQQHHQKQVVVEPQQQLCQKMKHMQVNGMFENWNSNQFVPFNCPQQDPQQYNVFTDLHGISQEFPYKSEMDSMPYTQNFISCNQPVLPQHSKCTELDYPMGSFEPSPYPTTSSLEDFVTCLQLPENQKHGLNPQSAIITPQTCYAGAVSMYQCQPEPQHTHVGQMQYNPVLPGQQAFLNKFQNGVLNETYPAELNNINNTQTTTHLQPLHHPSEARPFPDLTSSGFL
Peroxisome proliferator-activated receptor delta (Homo sapiens), sequence (Q03181 whole entry, looked up): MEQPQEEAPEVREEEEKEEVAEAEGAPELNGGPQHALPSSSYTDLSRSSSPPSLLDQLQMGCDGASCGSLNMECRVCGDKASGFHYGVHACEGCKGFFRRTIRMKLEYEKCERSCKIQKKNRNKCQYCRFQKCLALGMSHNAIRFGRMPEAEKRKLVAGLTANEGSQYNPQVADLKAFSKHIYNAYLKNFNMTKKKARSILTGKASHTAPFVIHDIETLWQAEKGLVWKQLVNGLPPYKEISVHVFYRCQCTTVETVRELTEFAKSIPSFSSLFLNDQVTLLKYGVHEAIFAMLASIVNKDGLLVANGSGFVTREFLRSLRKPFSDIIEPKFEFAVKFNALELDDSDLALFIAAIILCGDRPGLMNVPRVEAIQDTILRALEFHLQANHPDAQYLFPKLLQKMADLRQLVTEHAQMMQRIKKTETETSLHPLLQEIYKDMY
Peroxisome proliferator-activated receptor gamma (Homo sapiens), sequence (P37231 whole entry, looked up): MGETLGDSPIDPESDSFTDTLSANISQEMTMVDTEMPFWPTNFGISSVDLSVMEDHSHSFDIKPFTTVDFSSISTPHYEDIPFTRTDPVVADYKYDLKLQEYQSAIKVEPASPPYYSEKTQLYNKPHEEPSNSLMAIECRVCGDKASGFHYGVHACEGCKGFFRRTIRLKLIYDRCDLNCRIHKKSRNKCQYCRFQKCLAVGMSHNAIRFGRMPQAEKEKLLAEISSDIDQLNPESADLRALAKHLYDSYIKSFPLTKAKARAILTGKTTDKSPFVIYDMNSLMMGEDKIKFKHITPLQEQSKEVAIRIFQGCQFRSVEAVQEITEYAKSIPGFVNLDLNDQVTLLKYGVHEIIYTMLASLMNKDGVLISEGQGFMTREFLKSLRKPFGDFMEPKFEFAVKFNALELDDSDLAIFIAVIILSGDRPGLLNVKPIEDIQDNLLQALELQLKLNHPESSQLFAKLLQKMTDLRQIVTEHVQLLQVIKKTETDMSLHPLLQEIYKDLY
Bile acid receptor (Homo sapiens), sequence (Q96RI1 whole entry, looked up): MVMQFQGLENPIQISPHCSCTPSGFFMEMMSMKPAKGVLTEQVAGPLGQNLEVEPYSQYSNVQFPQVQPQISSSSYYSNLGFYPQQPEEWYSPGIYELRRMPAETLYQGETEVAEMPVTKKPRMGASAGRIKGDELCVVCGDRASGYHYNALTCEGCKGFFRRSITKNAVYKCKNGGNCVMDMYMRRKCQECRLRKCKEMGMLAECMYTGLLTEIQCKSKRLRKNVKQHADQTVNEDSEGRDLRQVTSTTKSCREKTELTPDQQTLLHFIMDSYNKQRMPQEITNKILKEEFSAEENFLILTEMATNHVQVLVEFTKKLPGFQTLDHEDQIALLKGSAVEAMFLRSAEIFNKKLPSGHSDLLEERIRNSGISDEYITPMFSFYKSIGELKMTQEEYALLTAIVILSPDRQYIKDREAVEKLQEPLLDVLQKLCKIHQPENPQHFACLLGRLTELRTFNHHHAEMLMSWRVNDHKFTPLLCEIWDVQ

For `CCOC(=O)[C@]1(c2ccccc2)Oc2ccccc2[C@@H]1N`, the Potency entry in [1], in assay [2], in [3], in assay [4], in assay [5] and in assay [6] was “inactive” each time. The Potency entry in [10] is “inactive”. In addition, the result in assay [7], in assay [9] and in [11] was inactive. For the same compound, the Potency in assay [8] is 54.9 µM (active).

In the case of `CC(C)(C)c1cc([N+](=O)[O-])cc([N+](=O)[O-])c1O`, the Potency in assay [1] is 17.2 µM (active); in assay [3] it was 27.2 µM (active); in assay [5], 435 nM (active). For the same compound, the Potency entry in assay [2], in assay [12] and in [13] was “inactive” in each case. For the same compound, in assay [11], the compound was classed as inactive.

As to `CC(C)(C)C(O)C(Oc1ccc(Cl)cc1)n1cncn1` (stereo not given), the Potency result in assay [1], in [3], in assay [5], in [6] and in [10] was “inactive” throughout. For the same compound, the Potency in [2] is 18.6 µM (active).

With `CCOc1nc(F)cc2nc(S(=O)(=O)Nc3c(Cl)cccc3Cl)nn12`, the Potency result in [1], in assay [2], in [3], in assay [4], in assay [5] and in assay [14] was “inactive” each time. For the same compound, the Potency result in assay [15], in assay [6], in assay [8], in assay [12], in [16] and in [13] was “inactive” each time. For the same compound, the result in assay [7], in assay [9] and in assay [17] was inactive.

In the case of `c1ccc(CN2CCNCC2)cc1`, the Potency entry in assay [1], in assay [2], in assay [3], in [5], in assay [14] and in assay [15] was “inactive” each time. Further, the Potency entry in [6], in assay [8], in assay [12], in [13] and in assay [10] was “inactive” each time. The compound was called inactive in [9], in assay [11] and in assay [18].

With `C#CCOC(C(=O)OCCN(C)C)(c1ccccc1)c1ccccc1`, the Potency result in assay [1], in assay [2], in assay [3], in assay [4], in assay [5] and in assay [14] was “inactive” in each case. For the same compound, the Potency entry in assay [15], in assay [6], in [8], in assay [12], in assay [19] and in assay [13] was “inactive” throughout. The Potency entry in [10] was “inactive”. Moreover, the outcome in [7], in [9] and in assay [11] was inactive.

Take `COP(=S)(OC)Oc1cc(Cl)c(I)cc1Cl`: the Potency entry in [1], in [3], in assay [5], in [8], in [12] and in assay [16] was “inactive” throughout. Further, the Potency result in assay [10] was “inactive”. The Potency in assay [2] is 24.3 µM (active); in assay [4], 27.5 µM (active). For the same compound, the call in [9], in assay [17] and in [11] was inactive.

As to `O=C(O)C1(c2ccc3c(c2)OC[C@H](Cc2ccc(-c4ccccc4)cc2)[C@H]3O)CCCC1`, the Potency entry in assay [1], in assay [2], in assay [3] and in assay [16] was “inactive” in each case. For the same compound, the Potency was 43600 nM (active) in assay [5], 49 µM (active) in [8] and 43.6 µM (active) in assay [12].

For `C(=NC1CCCCC1)=NC1CCCCC1`, the Potency entry in assay [1], in [2], in [3], in assay [6], in [12] and in assay [10] was “inactive” throughout. In addition, the Potency in assay [5] was 4.93 µM (active) and 3.47 µM (active); in [15] it was 3.08 µM (active) and 3.06 µM (active). For the same compound, the call in assay [7], in assay [9], in [17], in [11] and in assay [18] was inactive.

As for `COCCOCCO`, the Potency entry in assay [1], in assay [2], in assay [3] and in [5] was “inactive” throughout. The result in assay [7] and in assay [9] was inactive.

For the compound `CN1C(=O)C(O)N=C(c2ccccc2)c2cc(Cl)ccc21` (stereo not given), the Potency entry in [1], in assay [2], in assay [3], in assay [5], in [15] and in assay [6] was “inactive” each time. Besides, the Potency entry in [13] was “inactive”. Besides, the compound was classed as inactive in assay [9].
